The text below walks through data of PubChem BioAssay (NCI).

The panel holds about 83,000 compounds, 20% with a hit somewhere; the sample as a whole holds those more often.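 Treatment: one concentration, 48 hours, 96-well format. Scoring: percent growth, with anything below 10 considered active.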 A number with no mark means an inactive call. The source made the active and inactive calls.

Test systems include SK-MEL-2 melanoma; EKVX NSCLC; SN12C renal; UO-31 renal; TK-10 renal; ACHN renal; CAKI-1 renal; A498 renal; CCRF-CEM leukemia; SR leukemia; RPMI-8226 leukemia; OVCAR-8 ovarian; OVCAR-5 ovarian; OVCAR-4 ovarian; SK-OV-3 ovarian; IGROV1 ovarian; OVCAR-3 ovarian; HS 578T breast; NCI/ADR-RES ovarian.
Test in all cases: NCI-60 one-dose screen, 48 h (100 = growth as untreated, 0 = no growth, -100 = all killed)
What all share (settings): 10 µM unless noted

As to `COC(=O)[C@]12CC[C@@H](C)[C@H](C)[C@@H]1C1=CC[C@@H]3[C@@]4(C)C(C=O)=C[C@@](C)(COS(C)(=O)=O)C4[C@H](O)C[C@@]3(C)[C@]1(C)CC2` (some centres not stated), the growth in the test with SK-MEL-2 melanoma was -60.7% (active); in the test on EKVX NSCLC, -22.4% (active); in the test on SN12C renal, -40.8% (active); in the test on UO-31 renal, -96.6% (active); in the test with TK-10 renal, -73.5% (active); with ACHN renal, -93.2% (active). Besides, the growth with CAKI-1 renal was -15.6% (active); with A498 renal, -38.5% (active); in the test on CCRF-CEM leukemia it was -33.8% (active); in the test on SR leukemia, -33.3% (active); in the test on RPMI-8226 leukemia, -10.7% (active); in the test with OVCAR-8 ovarian, -50.1% (active). Besides, the growth with OVCAR-5 ovarian is -38.3% (active); with OVCAR-4 ovarian, -52.8% (active); with SK-OV-3 ovarian, -35.2% (active); in the test with IGROV1 ovarian it was -13.4% (active); in the test on OVCAR-3 ovarian, -88.7% (active); in the test on HS 578T breast, -30.6% (active). For the same molecule, in the test with NCI/ADR-RES ovarian, the growth is -1.9% (active).
On to `CC(C)(C)C(CCc1ccc(Cl)cc1)N1CCN(C2CCCCC2)CC1` (configuration not stated), for which the growth in the test with SK-MEL-2 melanoma was 72.9%; in the test with EKVX NSCLC, 70.1%; in the test on SN12C renal, 45.7%; with UO-31 renal, 32.6%; in the test on TK-10 renal, 96.2%; in the test on ACHN renal, 51.3%. The growth in the test on CAKI-1 renal is 35.8%; in the test with A498 renal, 78%; with CCRF-CEM leukemia it was 25.9%; in the test on SR leukemia it was -13.2% (active); in the test on RPMI-8226 leukemia, 24.4%; in the test with OVCAR-8 ovarian it was 60.3%. For the same molecule, the growth in the test with OVCAR-5 ovarian is 60.2%; with OVCAR-4 ovarian it was 42.6%; in the test on SK-OV-3 ovarian it was 59.9%; in the test on IGROV1 ovarian, 62.8%; with OVCAR-3 ovarian, 41.6%; with HS 578T breast, 68.9%. Besides, in the test with NCI/ADR-RES ovarian, the growth was 60.6%.
For `O=C(CC(SCc1ccccc1)c1ccccc1)c1ccccc1` (configuration not stated), the growth in the test with SK-MEL-2 melanoma is 120%; in the test on EKVX NSCLC, 82.4%; with SN12C renal, 98.8%; in the test on UO-31 renal, 84.7%; in the test on TK-10 renal it was 87.3%; in the test on ACHN renal, 99.6%. For the same molecule, the growth in the test with CAKI-1 renal is 95.8%; in the test on A498 renal, 81.8%; in the test with CCRF-CEM leukemia, 95.9%; with SR leukemia it was 41%; with RPMI-8226 leukemia it was 38.5%; with OVCAR-8 ovarian, 103%. Further, the growth in the test on OVCAR-5 ovarian was 98.4%; with SK-OV-3 ovarian it was 99.7%; with IGROV1 ovarian, 91.4%; with OVCAR-3 ovarian, 86.5%; in the test with HS 578T breast it was 107%; in the test with NCI/ADR-RES ovarian, 93.5%.
For `CCCCCCCCCCCCCCCCCCOc1ccc(CC(=O)OCC[N+]2(C)CCCC2)cc1`, the growth in the test with SK-MEL-2 melanoma is 117%; with EKVX NSCLC, 100%; with SN12C renal, 97.9%; in the test with UO-31 renal, 92.4%; with TK-10 renal it was 98.4%; in the test on ACHN renal it was 96.8%. Also, the growth in the test with CAKI-1 renal was 84.9%; in the test with A498 renal it was 116%; with CCRF-CEM leukemia, 99.1%; with SR leukemia it was 101%; in the test with RPMI-8226 leukemia, 97.6%; in the test with OVCAR-8 ovarian it was 99.7%. Further, the growth in the test with OVCAR-5 ovarian is 97.9%; with SK-OV-3 ovarian, 108%; in the test with IGROV1 ovarian, 94.1%; in the test on OVCAR-3 ovarian, 109%; in the test with NCI/ADR-RES ovarian it was 106%.
Take `CN(C)CC1C(=O)O[C@H]2[C@H]1CC/C(COC(=O)c1cc3ccccc3[nH]1)=C\CC[C@@]1(C)O[C@@H]21` (some centres not stated): the growth is -55% (active) in the test on SK-MEL-2 melanoma; -27.4% (active) in the test with EKVX NSCLC; -22.1% (active) in the test with SN12C renal; -92.7% (active) in the test with UO-31 renal; -89.2% (active) with TK-10 renal; -82.4% (active) in the test with ACHN renal. For the same molecule, the growth with CAKI-1 renal is -14.4% (active); in the test with A498 renal, 5.21% (active); in the test with CCRF-CEM leukemia it was 1.08% (active); in the test with SR leukemia, -13.6% (active); with RPMI-8226 leukemia, -15.7% (active); in the test on OVCAR-8 ovarian, -45.6% (active). The growth was -5.25% (active) with OVCAR-5 ovarian; 65.1% in the test on SK-OV-3 ovarian; -41.2% (active) in the test with IGROV1 ovarian; -82.7% (active) with OVCAR-3 ovarian; -3.98% (active) in the test on HS 578T breast; -30.8% (active) with NCI/ADR-RES ovarian.
With `CCN1CCN(c2cc(C)nc(NCc3cc(Nc4ccnc5cc(Cl)ccc45)ccc3F)n2)CC1`, the growth with SK-MEL-2 melanoma is 104%; in the test with EKVX NSCLC, 59.6%; in the test on SN12C renal, 64.3%; in the test with UO-31 renal, 69.1%; in the test with TK-10 renal, 99.8%; in the test with ACHN renal, 34.9%. Moreover, the growth in the test on CAKI-1 renal is 87.8%; in the test on A498 renal it was 36.2%; in the test with CCRF-CEM leukemia, 16.6%; with SR leukemia, -18.4% (active); in the test with RPMI-8226 leukemia it was 74.4%; in the test with OVCAR-8 ovarian, 69.6%. Also, the growth in the test on OVCAR-5 ovarian is 56%; in the test on OVCAR-4 ovarian, 50.5%; in the test with SK-OV-3 ovarian, 87.5%; with IGROV1 ovarian, 59.1%; in the test on OVCAR-3 ovarian, 101%; in the test on HS 578T breast it was 71.4%. Besides, the growth in the test with NCI/ADR-RES ovarian is 82.8%.
On to `Cc1ccc2nc3ccccc3c(NCc3ccccc3)c2c1`, for which the growth in the test on SK-MEL-2 melanoma is 100%; in the test on EKVX NSCLC, 49.6%; in the test on SN12C renal it was 25.5%; with UO-31 renal, 18.3%; with TK-10 renal it was 75.3%; in the test on ACHN renal, 23.2%. Moreover, the growth was 35.5% with CAKI-1 renal; 11.4% in the test on A498 renal; 34.9% in the test on CCRF-CEM leukemia; 4.1% (active) in the test on SR leukemia; 6.82% (active) with RPMI-8226 leukemia; 33.5% in the test on OVCAR-8 ovarian. For the same molecule, the growth in the test on OVCAR-5 ovarian was 40.4%; in the test on SK-OV-3 ovarian, 64.3%; in the test with IGROV1 ovarian, 15.8%; with OVCAR-3 ovarian, 66%; in the test with HS 578T breast, 69.8%; in the test on NCI/ADR-RES ovarian it was 29.8%.
Take `Cc1cc(N2CCCC2)nc(NCc2cc(Nc3ccnc4cc(Cl)ccc34)ccc2F)n1`: the growth with SK-MEL-2 melanoma was -79.6% (active); with EKVX NSCLC, 11.1%; with SN12C renal it was -58.8% (active); in the test with UO-31 renal it was -59.1% (active); in the test on TK-10 renal, -56.7% (active); in the test on ACHN renal, -72.3% (active). For the same molecule, the growth is 28.5% in the test with CAKI-1 renal; -25.2% (active) in the test with A498 renal; -32.1% (active) in the test on CCRF-CEM leukemia; -28.1% (active) with SR leukemia; -44.2% (active) in the test with RPMI-8226 leukemia; -54.5% (active) with OVCAR-8 ovarian. Also, the growth with OVCAR-5 ovarian was -11.8% (active); in the test with OVCAR-4 ovarian, -14.9% (active); with SK-OV-3 ovarian, 26.8%; in the test on IGROV1 ovarian it was -18.4% (active); with OVCAR-3 ovarian, -86.9% (active); in the test on HS 578T breast, -34.5% (active). The growth in the test with NCI/ADR-RES ovarian was -33.7% (active).
